Assay results reported in PubChem BioAssay.
Values joined by “and” are separate entries in the source; they are usually repeats but may differ in a detail not shown here. Identical values can stand only once. Active and inactive are the calls of the source.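 Rule for the calls, unless noted: active = thallium flux through the channel raised or lowered by more than 3 SD from vehicle-only wells, actives on both sides; inactive = the rest.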

Experiments:
[1] = P. berghei load reduction in hepatocytes – cell-based, HepG2, luciferase luminescence, HepG2 viability, primary screen (AID 624349; in the data active = parasite load remaining mostly below about 12%, no sharp cut-off; inactive = mostly above about 10%;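 note: 100% = mean of DMSO negative control wells on the same plate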); conditions: P. berghei liver stage in HepG2, luciferase luminescence, concentration not given here; parasite load remaining: stronger effect = lower value; viability: measured here: HepG2 viability without parasites
[2] = signal quenchers or enhancers, Cy5 substrate/SSB – biochemical, NIH Clinical Collection, E. coli SSB, artefact control for HCV NS3 helicase inhibitor project (AID 743268; call rule not given here); conditions: Cy5-oligo bound E. coli SSB, fluorescence interference
[3] = test system: Hepatitis C virus NS3 helicase; assay: blockers of NS3h binding to DNA – biochemical, fluorescence polarization, NIH Clinical Collection, primary screen (AID 743270; call rule not given here); conditions: NS3 helicase binding to Cy5-dT15 DNA, stronger effect = higher value, concentration not given here
[4] = molecular target: Single-stranded DNA-binding protein (Escherichia coli (strain K12)) (UniProt P0AGE0); assay: SSB-ssDNA binding inhibitors – biochemical, fluorescence polarization, NIH Clinical Collection, counter-screen for HCV NS3 helicase inhibitor project (AID 743271; in the data active = inhibition above about 28%); conditions: E. coli SSB-DNA binding, stronger effect = higher value, concentration not given here
[5] = compounds distorting NS3 helicase fluorescence signal – biochemical, NIH Clinical Collection, artefact control for HCV NS3 helicase inhibitor project (AID 743272; call rule not given here;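 note: HCV NS3 helicase with a Cy5 labelled single stranded DNA probe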); conditions: fluorescence interference counterscreen, HCV NS3 helicase assay; stronger effect = lower value
[6] = modulation of C. elegans fzo-1 (AID 1259413; call rule not given here;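 note: fzo-1 mutant C. elegans worms in liquid wells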); conditions: C. elegans fzo-1 modulator screen, mean read-out; stronger effect = higher value
[7] = viability loss with induced miR-34 in A549 – imaging, A549 dox-inducible miR-34, nuclei and caspase counts, primary screen (AID 1347080;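 active = compounds whose cell count with miR-34 switched on is under 0.7 times the count with it off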); conditions: A549 miR-34 inducible, Hoechst nuclei count, 48 h
[8] = galactose survival enhancers in mitochondrial complex I cybrids – cell-based, galactose medium, ATP luminescence, primary screen (AID 1645843;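 active = z-score of at least 1.8 in each of two replicates, scored against plate mean and spread of sample wells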;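 note: positive z means more ATP and so rescue of galactose-driven cybrid death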); conditions: complex I mutant cybrid cells, 72 h, stronger effect = higher value
F380Y = assay: BK channel mutant inhibitors and activators – cell-based, U2OS BacMam, thallium flux, beta subunits, selectivity assay, profiling panel (AID 1259406); conditions: U2OS BacMam BK variants, at 30 µM;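 note: initial slope of Thallos dye fluorescence rise after thallium is added; log ratio against the mean of 0.3% DMSO vehicle wells on the same plate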
F380Y/beta1 = assay: as above; conditions: U2OS BacMam BK variants, at 30 µM
F380Y/beta2Delta = assay: as above; conditions: U2OS BacMam BK variants, at 30 µM
F380Y/beta4 = assay: as above; conditions: U2OS BacMam BK variants, at 30 µM
[9] = molecular target: Calcium-activated potassium channel subunit alpha-1 (Homo sapiens) + Leucine-rich repeat-containing protein 26 (Homo sapiens) (UniProt Q12791+Q2I0M4); assay: as above; conditions: U2OS BacMam BK variants, F380Y/Slo1WT/gamma1, at 30 µM
R275C = assay: as above; conditions: U2OS BacMam BK variants, at 30 µM
R275C/beta1 = assay: as above; conditions: U2OS BacMam BK variants, at 30 µM
R275C/beta2Delta = assay: as above; conditions: U2OS BacMam BK variants, at 30 µM
R275C/beta4 = assay: as above; conditions: U2OS BacMam BK variants, at 30 µM
R275C/Slo1WT/beta2 = assay: as above; conditions: U2OS BacMam BK variants, at 30 µM
[10] = test system: Neuropilin-2 / VEGF-C interaction (human); assay: small molecules blocking Neuropilin-2/VEGF-C interaction – biochemical, microplate binding format, z-score (AID 743281; call rule not given here); conditions: microplate NRP2/VEGF-C binding assay; stronger effect = lower value
[11] = MELAS cybrid and Rieske KO viability enhancers – cell-based, MELAS cybrids, Rieske KO mouse fibroblasts, CellTiter-Glo, primary screen (AID 1508586;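 active = mean z-score across replicates of 1.96 or higher in either the MELAS or the Rieske mutant cell line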;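 note: z relative to plate mean and SD of compound and empty wells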); conditions: low glucose
[12] = stronger effect = lower value, cell number ratio, induced over uninduced
[13] = measured here: relative caspase fold change +Dox/-Dox
[14] = measured here: total cells with miR-34 induction, stronger effect = lower value
[15] = measured here: total cells without miR-34 induction
[16] = MELAS cybrid survival, CellTiter-Glo 48 h, stronger effect = higher value
[17] = Rieske KO mouse fibroblast survival, CellTiter-Glo 72 h

Calcium-activated potassium channel subunit alpha-1 (Homo sapiens) + Leucine-rich repeat-containing protein 26 (Homo sapiens), sequence (Q2I0M4 whole entry, looked up, one chain of several): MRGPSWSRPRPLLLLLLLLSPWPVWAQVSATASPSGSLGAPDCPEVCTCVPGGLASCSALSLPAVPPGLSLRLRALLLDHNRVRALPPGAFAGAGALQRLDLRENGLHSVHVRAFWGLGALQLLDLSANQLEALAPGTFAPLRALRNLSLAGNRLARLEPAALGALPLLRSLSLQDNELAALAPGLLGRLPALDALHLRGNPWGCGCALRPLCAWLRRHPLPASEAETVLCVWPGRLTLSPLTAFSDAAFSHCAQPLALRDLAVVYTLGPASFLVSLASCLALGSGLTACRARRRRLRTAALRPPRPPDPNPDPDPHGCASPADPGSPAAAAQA

CN1CCC[C@H]1c1cccnc1
1.38 and 3.3: fold change [7, 13]
11100 and 13400: cell count [7, 15]
11100 and 11800: cell count [7, 14]
92.8% and 95.3% and 105%: viability [1]
inactive: parasite load remaining [1] 58.8% and 68.1% and 77.4% | fluorescence ratio [2] 1.1 | inhibition [3] -3.18% | inhibition [4] -0.48% | fluorescence ratio [5] 0.97 | mean signal [6] 289 | fold change [7, 12] 1 and 0.879 | z-score [8] 1.02 | log fold change Tl+ flux (F380Y) 0.0275 | log fold change Tl+ flux (F380Y/beta1) 0.0102 | log fold change Tl+ flux (F380Y/beta2Delta) 0.027 | log fold change Tl+ flux (F380Y/beta4) 0.0603 | log fold change Tl+ flux [9] -0.0145 | log fold change Tl+ flux (R275C) 0.033 | log fold change Tl+ flux (R275C/beta1) 0.0044 | log fold change Tl+ flux (R275C/beta2Delta) 0.0329 | log fold change Tl+ flux (R275C/beta4) -0.0173 | log fold change Tl+ flux (R275C/Slo1WT/beta2) -0.00315

CC(=O)OCC(=O)C12OC3(CCCC3)OC1CC1C3CCC4=CC(=O)C=CC4(C)C3(F)C(O)CC12C (stereo unspecified)
6100: cell count [7, 15]
1.12: fold change [7, 13]
active: log fold change Tl+ flux (F380Y) 0.16
95.1%: viability [1]
5910: cell count [7, 14]
inactive: parasite load remaining [1] 72.8% | fluorescence ratio [2] 1.06 | inhibition [3] -5% | inhibition [4] 0.29% | fluorescence ratio [5] 0.98 | mean signal [6] 242 | fold change [7, 12] 0.97 | z-score [8] -1.46 | log fold change Tl+ flux (F380Y/beta1) -0.0293 | log fold change Tl+ flux (F380Y/beta2Delta) 0.0485 | log fold change Tl+ flux (F380Y/beta4) -0.0119 | log fold change Tl+ flux [9] 0.0537 | log fold change Tl+ flux (R275C) -0.00403 | log fold change Tl+ flux (R275C/beta1) 0.0957 | log fold change Tl+ flux (R275C/beta2Delta) 0.0763 | log fold change Tl+ flux (R275C/beta4) 0.0347 | log fold change Tl+ flux (R275C/Slo1WT/beta2) 0.084

CC(COc1ccccc1Cc1ccccc1)N1CCCCC1 (stereo unspecified)
inactive: parasite load remaining [1] 25.1% | fluorescence ratio [2] 1.04 | inhibition [3] -2.77% | inhibition [4] 3.75% | fluorescence ratio [5] 1.01 | z-score [10] -1.06 | mean signal [6] 222 | fold change [7, 12] 0.815 | z-score [8] -1.81 | log fold change Tl+ flux (F380Y) 0.0907 | log fold change Tl+ flux (F380Y/beta2Delta) -0.0416 | log fold change Tl+ flux [9] -0.0112 | log fold change Tl+ flux (R275C/beta2Delta) 0.0368 | log fold change Tl+ flux (R275C/beta4) -0.00829 | log fold change Tl+ flux (R275C/Slo1WT/beta2) -0.0412
active: log fold change Tl+ flux (F380Y/beta1) 0.236 | log fold change Tl+ flux (F380Y/beta4) 0.194 | log fold change Tl+ flux (R275C) -0.246 | log fold change Tl+ flux (R275C/beta1) 0.252
6390: cell count [7, 14]
2.34: fold change [7, 13]
82.3%: viability [1]
7840: cell count [7, 15]

COc1ccnc(CS(=O)c2nc3cc(OC(F)F)ccc3[nH]2)c1OC (stereo unspecified)
inactive: parasite load remaining [1] 94.6% | fluorescence ratio [2] 1.07 | inhibition [3] -2.77% | inhibition [4] 1.44% | fluorescence ratio [5] 1.05 | z-score [10] 0.437 | mean signal [6] 243 | fold change [7, 12] 0.937 | z-score [11, 16] 1.33 | z-score [8] 0.63 | log fold change Tl+ flux (F380Y) -0.000729 | log fold change Tl+ flux (F380Y/beta1) -0.0068 | log fold change Tl+ flux (F380Y/beta2Delta) 0.0285 | log fold change Tl+ flux (F380Y/beta4) -0.0379 | log fold change Tl+ flux [9] 0.0336 | log fold change Tl+ flux (R275C) -0.0182 | log fold change Tl+ flux (R275C/beta1) 0.0487 | log fold change Tl+ flux (R275C/beta2Delta) 0.0404 | log fold change Tl+ flux (R275C/beta4) -0.00392 | log fold change Tl+ flux (R275C/Slo1WT/beta2) -0.00592
75.5%: viability [1]
9680: cell count [7, 15]
9070: cell count [7, 14]
1.32: fold change [7, 13]
0.907: z-score [11, 17]

Nc1nc(Cl)nc2c1ncn2[C@H]1C[C@H](O)[C@@H](CO)O1
1.38: z-score [11, 16]
inactive: parasite load remaining [1] 10.3% | fluorescence ratio [2] 1.02 | inhibition [3] -1.09% | inhibition [4] -3.54% | fluorescence ratio [5] 0.99 | z-score [10] -0.302 | mean signal [6] 237 | log fold change Tl+ flux (F380Y) -0.0268 | log fold change Tl+ flux (F380Y/beta1) -0.0427 | log fold change Tl+ flux (F380Y/beta2Delta) -0.00452 | log fold change Tl+ flux (F380Y/beta4) -0.0201 | log fold change Tl+ flux [9] -0.0394 | log fold change Tl+ flux (R275C) 0.0195 | log fold change Tl+ flux (R275C/beta1) 0.022 | log fold change Tl+ flux (R275C/beta2Delta) 0.0372 | log fold change Tl+ flux (R275C/beta4) 0.000993 | log fold change Tl+ flux (R275C/Slo1WT/beta2) 0.0197
3.04: z-score [11, 17]
71.4%: viability [1]

O=c1ncc(F)c[nH]1
inactive: parasite load remaining [1] 102% | fluorescence ratio [2] 1.06 | inhibition [3] 0.4% | inhibition [4] -3.95% | fluorescence ratio [5] 1.05 | z-score [10] -0.183 | mean signal [6] 283 | fold change [7, 12] 0.892 | z-score [8] 0.75 | log fold change Tl+ flux (F380Y) -0.0112 | log fold change Tl+ flux (F380Y/beta1) 0.016 | log fold change Tl+ flux (F380Y/beta2Delta) 0.0227 | log fold change Tl+ flux (F380Y/beta4) -0.00465 | log fold change Tl+ flux [9] 0.0169 | log fold change Tl+ flux (R275C) -0.0477 | log fold change Tl+ flux (R275C/beta1) 0.0224 | log fold change Tl+ flux (R275C/beta2Delta) -0.0499 | log fold change Tl+ flux (R275C/beta4) 0.00687 | log fold change Tl+ flux (R275C/Slo1WT/beta2) -0.000391
11100: cell count [7, 15]
68.9%: viability [1]
1.42: fold change [7, 13]
9920: cell count [7, 14]

CO[C@H]1/C=C/O[C@@]2(C)Oc3c(C)c(O)c4c(O)c(c(C=NN5CCN(C)CC5)c(O)c4c3C2=O)NC(=O)/C(C)=C\C=C\[C@H](C)[C@H](O)[C@@H](C)[C@@H](O)[C@@H](C)[C@H](OC(C)=O)[C@@H]1C
94.3%: viability [1]
9180: cell count [7, 14]
inactive: parasite load remaining [1] 23.7% | inhibition [3] -3.18% | inhibition [4] 3.34% | fluorescence ratio [5] 0.87 | fold change [7, 12] 0.888 | z-score [8] -1.41 | log fold change Tl+ flux (F380Y) 0.0886 | log fold change Tl+ flux (F380Y/beta1) -0.0407 | log fold change Tl+ flux (F380Y/beta4) 0.0159 | log fold change Tl+ flux [9] -0.0449 | log fold change Tl+ flux (R275C) -0.067 | log fold change Tl+ flux (R275C/beta1) 0.00744 | log fold change Tl+ flux (R275C/beta2Delta) -0.0205 | log fold change Tl+ flux (R275C/beta4) 0.0765 | log fold change Tl+ flux (R275C/Slo1WT/beta2) -0.0151
10300: cell count [7, 15]
2.93: fold change [7, 13]
active: fluorescence ratio [2] 0.107 | log fold change Tl+ flux (F380Y/beta2Delta) 0.125
